Compounds with a hit are over-represented: about 3.9% of the library has one in this group of screens.
GDH-TPI counter-1 = GDH-TPI coupling enzyme inhibitors, primary screen, artefact control for M. tuberculosis FBA inhibitor project, biochemical, absorbance, full deck; inhibition, % at 4.8 µM; 1.2% of 360,000 active; GDH-TPI coupled enzyme counterscreen, NADH absorbance; AID 588335, 2011; in the data active = inhibition above about 30%;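 note: 0% = DMSO wells and 100% = wells lacking the enzyme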
3CLpro inhibitor = SARS-CoV 3CLpro protease inhibitors, primary screen, biochemical, quenched FRET; AID 1706, 2009; recombinant SARS-CoV 3CLpro, quenched FRET peptide cleavage; 0.14% of 290,000 active; inhibition, % at 6 µM; in the data active = inhibition above about 12%
BH1578 lux ind = inducers of Vibrio cholerae quorum light production without autoinducers, primary screen, BH1578 luxS cqsA deficient, single point; AID 588436, 2011; activation, % at 18.7 µM; V. cholerae BH1578 lux reporter, luminescence, 6 h; 0.16% of 350,000 active; in the data active = activation mostly above about 9.7%, no sharp cut-off
FBA Mtb inh = Mtb FBA enzyme inhibitors, primary screen, biochemical, fluorescence, strain H37Rv | purified M. tuberculosis FBA, fluorescence read-out | inhibition, % at 1 µM | 2.3% of 360,000 active | AID 588726, 2011;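 note: 0% = vehicle and 100% = reference inhibitor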
Target sequence (P9WQA3 whole entry, looked up): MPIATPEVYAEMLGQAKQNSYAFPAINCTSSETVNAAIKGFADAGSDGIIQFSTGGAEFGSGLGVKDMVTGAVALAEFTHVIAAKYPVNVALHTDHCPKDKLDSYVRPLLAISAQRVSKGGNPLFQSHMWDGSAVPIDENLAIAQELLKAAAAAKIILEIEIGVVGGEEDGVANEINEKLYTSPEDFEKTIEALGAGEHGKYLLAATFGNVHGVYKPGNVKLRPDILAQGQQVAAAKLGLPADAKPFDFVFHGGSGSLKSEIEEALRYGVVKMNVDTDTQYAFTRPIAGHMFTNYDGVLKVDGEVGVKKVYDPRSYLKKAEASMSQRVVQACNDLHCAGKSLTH
PrPC surface inh = inhibitors of human cell surface prion protein PrPC, primary screen, cell-based, TR-FRET. AID 720596, 2013. 0.43% of 370,000 active. TR-FRET read-out. Major prion protein (Homo sapiens), P04156. inhibition, % at 13.8 µM; in the data active = inhibition above about 24%; note: 0% = median of the test wells and 100% = reference compound wells
Mtb FBA confirm = M. tuberculosis aldolase blockers, biochemical, fluorescence, strain H37Rv, confirmation. shares compounds with FBA Mtb inh. AID 651616, 2012. purified M. tuberculosis FBA, fluorescence read-out. 78% of 5,600 active. inhibition, % at 1 µM;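 note: 0% = vehicle wells and 100% = reference inhibitor wells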
GDH-TPI counter-2 = GDH-TPI coupling enzyme inhibitors, artefact control for M. tuberculosis FBA inhibitor project, biochemical, fluorescence, high throughput. shares compounds with FBA Mtb inh. GDH-TPI coupled enzyme counterscreen. inhibition, % at 1 µM. 81% of 5,600 active; in the data active = inhibition above about 10%
The depositor's hits bear a star; i = inactive; x = not tested or not shown; + = active, no number. Cut-off read from the data, not from the text of the source, unless noted: active = inhibition above about 27%; inactive = the rest.

SMILES	GDH-TPI counter-1	3CLpro inhibitor	BH1578 lux ind	FBA Mtb inh	PrPC surface inh	Mtb FBA confirm	GDH-TPI counter-2
COc1ccc(/C=C\c2nc(O)c([N+](=O)[O-])c(=O)[nH]2)cc1O	26	-3	-1	-9	-21	x	x
CCc1nc(N2CCN(C(=O)c3ccco3)CC2)c(C#N)c2c1COC(C)(C)C2	5	6	0	40*	-2	57*	39*
Cc1cc(C(=O)N/N=C/c2cc([N+](=O)[O-])ccc2O)c2ccccc2n1	6	2	0	-6	-13	x	x
COCCn1nc2cc(C(=O)NCc3cc(C(F)(F)F)cc(C(F)(F)F)c3)ccc2c1OC	6	4	0	47*	0	57*	42*
Cc1cccn2c(=O)c(C=Nc3ccc(Cl)cc3)c(NCCO)nc12	7	-3	0	31*	-6	66*	45*
O=c1cc(CN2CCc3ccccc32)c2ccc(O)cc2o1	6	0	-1	41*	-4	3	2
COCCOC(=O)C1=C(C)NC2=C(C(=O)CC(C)(C)C2)C1c1cccnc1 (stereo unspecified)	1	-6	0	39*	-2	+	+
CCOC(=O)Cc1c(C)nc2c(-c3ccccc3)c(-c3ccccc3)[nH]n2c1=O	16	3	-1	72*	x	58*	41*
COc1ccc(-c2ccc(-c3noc(C(C)C)n3)c(OC)n2)cc1	25	4	i	108*	-1	135*	107*
COc1ccc2oc(=O)c(C(=O)N3CCN(C(=O)c4ccco4)CC3)cc2c1	1	8	0	34*	-8	115*	76*
COc1ccc(CNC(=O)CC(C)CC2=NS(=O)(=O)c3ccccc3N2)cc1 (stereo unspecified)	-6	0	0	-1	-1	x	x
Cc1cccc(-c2cc(C(=O)NCCCn3ccnc3)c3ccccc3n2)c1	x	1	x	x	x	x	x
COc1ccc2[nH]c3c(=O)n(N)c(C)nc3c2c1	10	-3	-1	106*	5	157*	137*
COc1cc(-c2nc3cccc(C)n3c2NCC2CCCO2)ccc1O (stereo unspecified)	-10	1	-4	29*	-1	+	+
CCOC(=O)/C(C#N)=C/C1=C(N2CCOCC2)CC(C)(C)OC1	9	-1	i	4	8	x	x
O=C(/C=C/c1ccccc1[N+](=O)[O-])Nc1cc(S(=O)(=O)N2CCOCC2)ccc1N1CCOCC1	0	x	0	1	10	x	x
COc1ccc2c(c1)c(=O)oc1c(C)c(OC(C)C(=O)NCC3CCC(C(=O)O)CC3)ccc12 (stereo unspecified)	9	3	0	35*	0	92*	81*
CC(C)NC(=O)CC(=O)NN=C1CCCCC1	-1	2	0	0	4	x	x
CN(CC(=O)Nc1ccccc1Cl)C(=O)CSc1nc2ccccc2s1	-5	3	0	2	1	x	x
CC[C@]1(C(=O)OC)[C@H]2C(=O)N(C)C(=O)[C@H]2[C@H]2CN=C(SC)N21	8	x	2	-2	-1	x	x
CC(=O)Nc1ccc(-c2ccnc3c2CC(C)(C(=O)NCCC(F)(F)F)O3)cc1 (stereo unspecified)	-4	x	0	7	6	x	x
N#Cc1nc(-c2ccco2)oc1N1CCc2ccccc2C1	23	-1	0	46*	1	52*	39*
CCOC(=O)[C@]12CCCC=C1N(Cc1ccco1)C(=O)[C@H](CC(=O)NCCC(C)C)C2	x	x	x	x	3	x	x
CCCCN(CC)CCNC(=O)c1cc2c(=O)n(CC)c3ccccc3c2s1	18	-6	i	40*	-28	176*	116*
CCC(C)NC(=S)Nc1ccc2nc(N3CCN(CC)CC3)cc(C)c2c1 (stereo unspecified)	4	7	0	14	-3	x	x
